# Laboratory results: the supplement of paper PMC7765376
# Counter-ions that a name gives are not always drawn. The full ranking holds about 1,500 compounds; the median of “Excess HSA synergy score (sum over dose matrix of excess over highest single agent)” is about 43, and the lowest 2% start at about -900. Many of the other results were omitted from the sample, so the lowest values are more common in it than they were.
# System: PEO-1
# Test: Excess HSA synergy score (sum over dose matrix of excess over highest single agent) (score (summed % response)); higher = less synergy / more antagonism (negative = synergy)
# Conditions: 72 h, read-out: viability/apoptosis luminescence (CellTiter-Glo or Caspase3-Glo / not stated per table)
# [1] = matrix design: 6x6, 5-fold dilutions (primary screen)
# [2] = matrix design: 10x10, 9-step dilutions (confirmatory)
SMILES,Excess HSA synergy score [1],Excess HSA synergy score [2]
CN(C)C(=O)c1ccc(S(=O)(=O)c2ccc(NC(=O)[C@@](C)(O)C(F)(F)F)c(Cl)c2)cc1 + CC[C@H](NC(=O)[C@H](C)NC)C(=O)N1C[C@@H](O)C[C@H]1Cc1c(-c2[nH]c3cc(F)ccc3c2C[C@@H]2C[C@H](O)CN2C(=O)[C@H](CC)NC(=O)[C@H](C)NC)[nH]c2cc(F)ccc12 [Birinapant],50.1,–
COC(=O)N[C@H](C(=O)N[C@@H](Cc1ccccc1)[C@@H](O)CN(Cc1ccc(-c2ccccn2)cc1)NC(=O)[C@@H](NC(=O)OC)C(C)(C)C)C(C)(C)C [Atazanavir sulfate] + CC[C@H](NC(=O)[C@H](C)NC)C(=O)N1C[C@@H](O)C[C@H]1Cc1c(-c2[nH]c3cc(F)ccc3c2C[C@@H]2C[C@H](O)CN2C(=O)[C@H](CC)NC(=O)[C@H](C)NC)[nH]c2cc(F)ccc12 [Birinapant],154,–
CN1CCc2c(c3ccccc3n2Cc2ccc(C(=O)NO)cc2)C1 [Tubastatin A] + CC[C@H](NC(=O)[C@H](C)NC)C(=O)N1C[C@@H](O)C[C@H]1Cc1c(-c2[nH]c3cc(F)ccc3c2C[C@@H]2C[C@H](O)CN2C(=O)[C@H](CC)NC(=O)[C@H](C)NC)[nH]c2cc(F)ccc12 [Birinapant],-71.8,–
COc1ccc(-c2cc3nccn3c(Nc3ncccc3C(N)=O)n2)cc1OC + CC[C@H](NC(=O)[C@H](C)NC)C(=O)N1C[C@@H](O)C[C@H]1Cc1c(-c2[nH]c3cc(F)ccc3c2C[C@@H]2C[C@H](O)CN2C(=O)[C@H](CC)NC(=O)[C@H](C)NC)[nH]c2cc(F)ccc12 [Birinapant],38,–
NC(=O)c1cnc(-c2ccc(C3(N)CCC3)cc2)c(-c2ccccc2)c1 + CC[C@H](NC(=O)[C@H](C)NC)C(=O)N1C[C@@H](O)C[C@H]1Cc1c(-c2[nH]c3cc(F)ccc3c2C[C@@H]2C[C@H](O)CN2C(=O)[C@H](CC)NC(=O)[C@H](C)NC)[nH]c2cc(F)ccc12 [Birinapant],61.1,–
c1cc(-c2sc(-c3ccncc3)c(-c3ccncc3)c2-c2ccncc2)ccn1 + CC[C@H](NC(=O)[C@H](C)NC)C(=O)N1C[C@@H](O)C[C@H]1Cc1c(-c2[nH]c3cc(F)ccc3c2C[C@@H]2C[C@H](O)CN2C(=O)[C@H](CC)NC(=O)[C@H](C)NC)[nH]c2cc(F)ccc12 [Birinapant],153,–
Cn1cc(C[C@@H](N)C(=O)O)c2ccccc21 [Indoximod] + CC[C@H](NC(=O)[C@H](C)NC)C(=O)N1C[C@@H](O)C[C@H]1Cc1c(-c2[nH]c3cc(F)ccc3c2C[C@@H]2C[C@H](O)CN2C(=O)[C@H](CC)NC(=O)[C@H](C)NC)[nH]c2cc(F)ccc12 [Birinapant],168,–
CCCS(=O)(=O)Nc1ccc(F)c(C(=O)c2c[nH]c3ncc(Cl)cc23)c1F + CC[C@H](NC(=O)[C@H](C)NC)C(=O)N1C[C@@H](O)C[C@H]1Cc1c(-c2[nH]c3cc(F)ccc3c2C[C@@H]2C[C@H](O)CN2C(=O)[C@H](CC)NC(=O)[C@H](C)NC)[nH]c2cc(F)ccc12 [Birinapant],-164,–
Nc1cccc(-c2cc3c(Oc4cccc(O)c4)ncnc3[nH]2)c1 + CC[C@H](NC(=O)[C@H](C)NC)C(=O)N1C[C@@H](O)C[C@H]1Cc1c(-c2[nH]c3cc(F)ccc3c2C[C@@H]2C[C@H](O)CN2C(=O)[C@H](CC)NC(=O)[C@H](C)NC)[nH]c2cc(F)ccc12 [Birinapant],63.5,–
NC1(c2ccc(-c3nc4ccn5c(=O)[nH]nc5c4cc3-c3ccccc3)cc2)CCC1 + CC[C@H](NC(=O)[C@H](C)NC)C(=O)N1C[C@@H](O)C[C@H]1Cc1c(-c2[nH]c3cc(F)ccc3c2C[C@@H]2C[C@H](O)CN2C(=O)[C@H](CC)NC(=O)[C@H](C)NC)[nH]c2cc(F)ccc12 [Birinapant],208,–
COc1ccc(C(C)=O)c(O)c1 [Paeonol] + CC[C@H](NC(=O)[C@H](C)NC)C(=O)N1C[C@@H](O)C[C@H]1Cc1c(-c2[nH]c3cc(F)ccc3c2C[C@@H]2C[C@H](O)CN2C(=O)[C@H](CC)NC(=O)[C@H](C)NC)[nH]c2cc(F)ccc12 [Birinapant],176,–
Cc1ccc(-c2ncn(-c3ccc(Nc4nccc(-c5cccc(N6CCOCC6)c5)n4)cc3)n2)cn1 + CC[C@H](NC(=O)[C@H](C)NC)C(=O)N1C[C@@H](O)C[C@H]1Cc1c(-c2[nH]c3cc(F)ccc3c2C[C@@H]2C[C@H](O)CN2C(=O)[C@H](CC)NC(=O)[C@H](C)NC)[nH]c2cc(F)ccc12 [Birinapant],108,-998
"O=c1cc(-c2ccccc2)oc2cc(O)cc(O)c12 [5,7-Dihydroxyflavone] + CC[C@H](NC(=O)[C@H](C)NC)C(=O)N1C[C@@H](O)C[C@H]1Cc1c(-c2[nH]c3cc(F)ccc3c2C[C@@H]2C[C@H](O)CN2C(=O)[C@H](CC)NC(=O)[C@H](C)NC)[nH]c2cc(F)ccc12 [Birinapant]",-131,–
C=C1CC[C@@H]2[C@](C)(CO)[C@H](O)CC[C@@]2(C)[C@@H]1C/C=C1/C(=O)OC[C@H]1O [Andrographolide] + CC[C@H](NC(=O)[C@H](C)NC)C(=O)N1C[C@@H](O)C[C@H]1Cc1c(-c2[nH]c3cc(F)ccc3c2C[C@@H]2C[C@H](O)CN2C(=O)[C@H](CC)NC(=O)[C@H](C)NC)[nH]c2cc(F)ccc12 [Birinapant],12.7,–
COc1cc([C@@H]2c3cc4c(cc3[C@@H](O[C@@H]3O[C@@H]5CO[C@@H](C)O[C@H]5[C@H](O)[C@H]3O)[C@H]3COC(=O)[C@H]23)OCO4)cc(OC)c1O [Etoposide] + CC[C@H](NC(=O)[C@H](C)NC)C(=O)N1C[C@@H](O)C[C@H]1Cc1c(-c2[nH]c3cc(F)ccc3c2C[C@@H]2C[C@H](O)CN2C(=O)[C@H](CC)NC(=O)[C@H](C)NC)[nH]c2cc(F)ccc12 [Birinapant],-89.6,–
CC(C)(C)[C@H](NC(=O)c1ccc(N)c(Cl)c1)C(=O)N1CCC[C@H]1C(=O)N[C@H](C#N)CC(=O)O + CC[C@H](NC(=O)[C@H](C)NC)C(=O)N1C[C@@H](O)C[C@H]1Cc1c(-c2[nH]c3cc(F)ccc3c2C[C@@H]2C[C@H](O)CN2C(=O)[C@H](CC)NC(=O)[C@H](C)NC)[nH]c2cc(F)ccc12 [Birinapant],307,–
Cc1cc(Nc2cc(N3CCN(C)CC3)nc(Sc3ccc(NC(=O)C4CC4)cc3)n2)n[nH]1 [Tozasertib] + CC[C@H](NC(=O)[C@H](C)NC)C(=O)N1C[C@@H](O)C[C@H]1Cc1c(-c2[nH]c3cc(F)ccc3c2C[C@@H]2C[C@H](O)CN2C(=O)[C@H](CC)NC(=O)[C@H](C)NC)[nH]c2cc(F)ccc12 [Birinapant],-170,–
C=CC(=O)Nc1cccc(Sc2nc(Nc3ccc(N4CCN(C)CC4)cc3)ncc2Cl)c1 + CC[C@H](NC(=O)[C@H](C)NC)C(=O)N1C[C@@H](O)C[C@H]1Cc1c(-c2[nH]c3cc(F)ccc3c2C[C@@H]2C[C@H](O)CN2C(=O)[C@H](CC)NC(=O)[C@H](C)NC)[nH]c2cc(F)ccc12 [Birinapant],73.6,–
Cn1cc(CNCC2CCN(c3ncc(C(=O)NO)cn3)CC2)c2ccccc21 [Quisinostat] + CC[C@H](NC(=O)[C@H](C)NC)C(=O)N1C[C@@H](O)C[C@H]1Cc1c(-c2[nH]c3cc(F)ccc3c2C[C@@H]2C[C@H](O)CN2C(=O)[C@H](CC)NC(=O)[C@H](C)NC)[nH]c2cc(F)ccc12 [Birinapant],-161,-1370
Cc1nc(Nc2ncc(C(=O)Nc3c(C)cccc3Cl)s2)cc(N2CCN(CCO)CC2)n1 [Dasatinib] + CC[C@H](NC(=O)[C@H](C)NC)C(=O)N1C[C@@H](O)C[C@H]1Cc1c(-c2[nH]c3cc(F)ccc3c2C[C@@H]2C[C@H](O)CN2C(=O)[C@H](CC)NC(=O)[C@H](C)NC)[nH]c2cc(F)ccc12 [Birinapant],-329,-1400
N#CCNC(=O)c1ccc(-c2ccnc(Nc3ccc(N4CCOCC4)cc3)n2)cc1 [Momelotinib] + CC[C@H](NC(=O)[C@H](C)NC)C(=O)N1C[C@@H](O)C[C@H]1Cc1c(-c2[nH]c3cc(F)ccc3c2C[C@@H]2C[C@H](O)CN2C(=O)[C@H](CC)NC(=O)[C@H](C)NC)[nH]c2cc(F)ccc12 [Birinapant],-152,–
COc1cc([C@@H]2c3cc4c(cc3[C@@H](O[C@@H]3O[C@@H]5CO[C@@H](c6cccs6)O[C@H]5[C@H](O)[C@H]3O)[C@H]3COC(=O)[C@H]23)OCO4)cc(OC)c1O [Teniposide] + CC[C@H](NC(=O)[C@H](C)NC)C(=O)N1C[C@@H](O)C[C@H]1Cc1c(-c2[nH]c3cc(F)ccc3c2C[C@@H]2C[C@H](O)CN2C(=O)[C@H](CC)NC(=O)[C@H](C)NC)[nH]c2cc(F)ccc12 [Birinapant],-151,-1360
Cc1[nH]c(/C=C2\C(=O)Nc3ccccc32)c(C)c1CCC(=O)O [Orantinib] + CC[C@H](NC(=O)[C@H](C)NC)C(=O)N1C[C@@H](O)C[C@H]1Cc1c(-c2[nH]c3cc(F)ccc3c2C[C@@H]2C[C@H](O)CN2C(=O)[C@H](CC)NC(=O)[C@H](C)NC)[nH]c2cc(F)ccc12 [Birinapant],23.6,–
Cc1nc(N)sc1-c1ccnc(Nc2ccc(N3CCOCC3)cc2)n1 + CC[C@H](NC(=O)[C@H](C)NC)C(=O)N1C[C@@H](O)C[C@H]1Cc1c(-c2[nH]c3cc(F)ccc3c2C[C@@H]2C[C@H](O)CN2C(=O)[C@H](CC)NC(=O)[C@H](C)NC)[nH]c2cc(F)ccc12 [Birinapant],9.08,–
